For 33 molecules, inhibition results are on record in ChEMBL document CHEMBL3433997, “St. Jude Leishmania screening dataset” (2016).

Common to all, as to format: functional
Assay [1] concerns the target Solute carrier family 2, facilitated glucose transporter member 1 (Homo sapiens) (UniProt P11166). The assay can be described thus: ST_JUDE_LEISH: Cytotoxicity at 2uM final concentration against transgenic Leishmania Mexicana promastigotes LmGLUT1 that are glucose transport deficient and complemented with the human glucose transporter GLUT1. Activity is measured by DNA content using SYBR green in vitro.

The target of assay [2] is Hexose transporter 1 (Plasmodium falciparum) (UniProt O97467). In words: ST_JUDE_LEISH: Cytotoxicity at 2uM final concentration against transgenic Leishmania Mexicana promastigotes LmPfHT that are glucose transport deficient and complemented with the Plasmodium falciparum hexose transporter. Activity is measured by DNA content using SYBR green in vitro.
In assay [3] the target is Glucose transporter (Leishmania mexicana) (UniProt O61059). In words: ST_JUDE_LEISH: Cytotoxicity at 2uM final concentration against transgenic Leishmania Mexicana promastigotes LmGT2 that are glucose transport deficient and complemented with the L. Mexicana glucose transporter 2. Activity is measured by DNA content using SYBR green in vitro.

Structures are written as SMILES.

Sequence of Solute carrier family 2, facilitated glucose transporter member 1 (Homo sapiens) (P11166 whole entry): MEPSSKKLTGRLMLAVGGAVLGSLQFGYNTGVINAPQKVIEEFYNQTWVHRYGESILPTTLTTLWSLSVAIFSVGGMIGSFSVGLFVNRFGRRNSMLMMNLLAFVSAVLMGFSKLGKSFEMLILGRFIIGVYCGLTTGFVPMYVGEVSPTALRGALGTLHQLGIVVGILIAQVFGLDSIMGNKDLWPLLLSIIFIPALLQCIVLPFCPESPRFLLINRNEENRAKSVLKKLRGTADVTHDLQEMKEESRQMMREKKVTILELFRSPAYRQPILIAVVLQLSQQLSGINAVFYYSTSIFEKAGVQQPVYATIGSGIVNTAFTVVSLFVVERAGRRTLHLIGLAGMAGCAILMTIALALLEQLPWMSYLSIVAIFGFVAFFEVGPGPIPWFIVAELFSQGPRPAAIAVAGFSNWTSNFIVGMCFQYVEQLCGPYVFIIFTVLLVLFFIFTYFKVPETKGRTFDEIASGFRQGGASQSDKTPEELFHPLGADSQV

Consider `O=c1cc(NCCCNCc2cc3ccccc3s2)[nH]c2ccccc12`, for which the inhibition – broadly, the drop in the measured response relative to a control, in per cent – in assay [1] was determined as 4.89%; in assay [2] it was 6.01%; in assay [3], 3.82%.
Regarding `N=C(N)NC(=O)Nc1ccc(Cl)c(Cl)c1`, the inhibition in assay [1] was 3.47%; in assay [2], -2.48%; in assay [3], -1.06%.
The corresponding values for `CC1(CCCCN2CCC(Oc3ccc(F)cc3F)CC2)C(=O)Nc2ccccc21` (centres undefined) are 3.9%, 3.15% and 5.35%.
Turning to `CCCCC(N)COc1cccc2c(-c3ccncc3)c(-c3cccc(NC(=O)Nc4ccccc4)c3)nn12` (centres undefined), the inhibition in assay [1] is 3.39%; in assay [2], 2.13%; in assay [3], 2.8%.
As for `CC(C)(C)C(=O)N1CCN(c2ccc([N+](=O)[O-])c(NC3CC3)c2)CC1`, the results for the inhibition in assay [1], in assay [2] and in assay [3] were 2.03%, 2.58% and 2.27%, respectively.
`COc1ccc(-c2ccc(CNCc3ccc(F)cc3)cc2)cc1S(=O)(=O)NCCN1CCCC1`: the inhibition in assay [1] turned out to be 0.67%; in assay [2], 1.06%; in assay [3] it was 3.23%.
Take `COc1ccc(C(=O)N[C@@H](CC(C)C)C(=O)NC2CC[C@@H](C)N(C(=O)Nc3ccc(Cl)cc3)CC2=O)cc1OCCN1CCOCC1` (some centres undefined): the inhibition worked out at 2.44% in assay [1], 3.66% in assay [2] and 5.16% in assay [3].
With `CN1CCCC(CN2CCN(Cc3cccc(-c4ccc(-c5nc6ccccc6[nH]5)s4)c3)CC2)C1` (centres undefined), the inhibition in assay [1] is 7.08%; in assay [2], 6.85%; in assay [3] it was 3.05%.
With `Cc1ccc(O)cc1Nc1ccnc2cc(-c3csc(CN(C)CCN(C)C)n3)ccc12`, the inhibition in assay [1] was -0.07%; in assay [2] it was -0.87%; in assay [3] it was 0.38%.
For the molecule `CN(C)c1ccc(-c2csc(C(=O)NC3CCN(CCC(C)(C)C)C3)c2)cc1` (centres undefined), the inhibition is 3.05% in assay [1], 4.39% in assay [2] and 2.37% in assay [3].
Take `C=CCc1cc(Cc2cnc(N)nc2N)c2ccc(C)nc2c1OC`: the inhibition in assay [1] was found to be 8.65%; in assay [2], 6.7%; in assay [3], 5.13%.
For `CC(NC(=O)c1ccc(O)c(-c2ccc(Cl)c(Cl)c2)c1)C(=O)NCCN1CCOCC1` (centres undefined), in that order: 1.85%, 2.13% and 3.62%.
Regarding `CC1CN(Cc2csc(Nc3ccccc3)n2)CC(C)O1` (centres undefined), the inhibition in assay [1] is -0.51%; in assay [2], 0.99%; in assay [3] it was 3.5%.
With `O=C(Nc1cccc(F)c1)c1ccc(C(=O)NC2CCN(CC3CCCCC3)C2)cc1` (centres undefined), the inhibition in assay [1] turned out to be 11.1%; in assay [2] it was 9.73%; in assay [3] it was 8.76%.
For `O=C(Nc1cccc(-c2nn3ccccc3c2-c2ccnc(Nc3ccc(-c4cc[nH]n4)cc3)n2)c1)c1c(F)cccc1F`, the inhibition was 6.17% in assay [1], 10.3% in assay [2] and 1.44% in assay [3].
Take `COc1cccc(-c2ccc3c(-c4cccc(S(C)(=O)=O)c4)cnc(N)c3c2)c1`: the inhibition in assay [1] came out at 8.21%; in assay [2], 5.42%; in assay [3], 2.21%.
With `Cc1cc(N[C@@H](CC(C)C)C(=O)NCCc2ccccc2)nc(NCc2ccccc2C)n1`, the inhibition in assay [1] was 2.23%; in assay [2], 4.73%; in assay [3], -0.21%.
For `CN1CCN(CCCN(Cc2csc(-c3ccc(CNCc4ccccc4)cc3)n2)C(=O)Nc2ccc3ccccc3c2)CC1`, in that order: 2.94%, 4.46% and 0.42%.
As to `COc1ccc(/C=C/C(=O)N2CCc3cc4nccc(N5CCN6CCC[C@H]6C5)c4cc32)cc1`, the inhibition in assay [1] is 3.43%; in assay [2] it was 4.78%; in assay [3] it was 4.53%.
`O=C(NCCNc1noc(-c2sccc2Br)n1)c1ccc(Cl)cc1`: the inhibition in assay [1] was -1.4%; in assay [2], 3.34%; in assay [3], -0.91%.
As to `CCOC(=O)c1cncc(/C=C/c2cc(C)cnc2N)c1`, the inhibition in assay [1] stood at 5.82%; in assay [2], 8.59%; in assay [3] it was 8.04%.
For `Cc1noc(C)c1-c1ccc(C(=C2CCCCCC2)c2ccc(O)cc2)cc1`, the values for the inhibition in assay [1], in assay [2] and in assay [3] were 3.18%, 3.88% and 4.06%, respectively.
`O=C(NCc1cccc(CN2CCOCC2)c1)c1cc(Br)cc(N2CCN(c3ccncc3)CC2)c1`: the inhibition stood at 0.32% in assay [1], 0.81% in assay [2] and 0.57% in assay [3].
Regarding `CCCCCCCC1CCN(C[C@H](O)c2ccnc3ccc(OC)cc23)CC1`, the inhibition came to 2.75% in assay [1], 0.96% in assay [2] and 2.08% in assay [3].
With `Cc1cccc(Nc2nccc(NCC(O)c3ccc(C(F)(F)F)cc3)n2)c1` (centres undefined), the inhibition in assay [1] was 10.6%; in assay [2], 11.4%; in assay [3], 2.83%.
The corresponding values for `COc1cc(NC(=O)/C=C/c2ccccc2OC(F)(F)F)cc(OCCN2CCCCC2)c1` are 2.6%, 1.06% and 1.67%.
The corresponding values for `CC(C)CCNC(=O)C1Cc2c([nH]c3cc(Br)ccc23)C2(CCN(Cc3ccccc3)CC2)N1` (centres undefined) are 15%, 11.3% and 14.8%.
With `CS(=O)(=O)c1cccc(-c2cnc(N)c3cc(-c4ccc(F)cc4)ccc23)c1`, the inhibition in assay [1] is 2.85%; in assay [2], 1.64%; in assay [3] it was 1.35%.
Turning to `Nc1cc(-c2ccc3c(N)nccc3c2)ccc1Cl`, the inhibition in assay [1] came to 4.64%; in assay [2], 2.75%; in assay [3] it was 1.32%.
Turning to `Cc1cc(-c2nc3cc(C(=N)N)ccc3[nH]2)c(C)cc1-c1nc2cc(C(=N)N)ccc2[nH]1`, the inhibition in assay [1] was determined as 4.57%; in assay [2], 3.95%; in assay [3], 0.94%.
Consider `O=C(Cc1cccc(O)c1)NCC(Cc1ccc(O)cc1)c1ccccc1` (centres undefined), for which the inhibition was 0.64% in assay [1], -0.06% in assay [2] and 0.22% in assay [3].
As to `C[C@H](Cc1ccc(OCCCCCCOc2ccc(C[C@@H](C)N[C@H](C)c3ccccc3)cc2)cc1)NC[C@H](O)c1cccc(Cl)c1`, the figures for the inhibition in assay [1], in assay [2] and in assay [3] were 106%, 94% and 82.4%, respectively.
Take `C=CCc1cc(Br)ccc1OCCCOc1c(C)nc(N)nc1N`: the inhibition in assay [1] was found to be 73.6%; in assay [2], 76%; in assay [3], 57%.
